LmPK inh: qHTS Assay for Inhibitors of Leishmania Mexicana Pyruvate Kinase (LmPK) | Q27686 | Potency, µM (top dose mostly 57.5 µM), hits mostly inhibitors | purified LmPK, Kinase-Glo ATP luminescence, 1 h | 290,000 compounds, 0.37% hits
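Purified LmPK (0.1 nM) converted ADP (0.1 mM) to ATP with PEP (0.5 mM) in imidazole buffer pH 7.2 with KCl and MgCl2, 1 h at room temperature. ATP was read by Kinase-Glo luminescence; data normalized to uninhibited and no-enzyme controls.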
Sm TGR block: qHTS Assay for the Inhibitors of Schistosoma Mansoni Peroxiredoxins; 360,000 compounds, 3% hits; Potency, µM (titrated, usually from 114 µM), usual class: inhibitors; Schistosoma mansoni thioredoxin glutathione reductase (TGR), Q962Y6; purified TGR, DTNB reduction, TNB absorbance 405 nm; note: nearly all actives have a fitted effect of over 60% in size
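First, TGR (20 nM dispensed) and NADPH were mixed with compound. Second, a 15 min room-temperature incubation followed. Third, further NADPH and then DTNB were added to start the reaction. Finally, TNB absorbance was monitored kinetically.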
Shiga inhibitor: A qHTS for Small Molecule Inhibitors of Shiga Toxin; 290,000 compounds, 9.2% hits; AID 2315, 2010; Vero cells, Shiga toxin protein synthesis inhibition reporter; inhibition, % at 38.7 µM; in the data active = inhibition mostly above about 28%, no sharp cut-off; inactive = mostly below about 43%
Tb PYK inh: qHTS of Trypanosoma Brucei Inhibitors. TbPYK enzyme, Kinase-Glo Plus ATP luminescence, 45 min. pyruvate kinase (Trypanosoma brucei), Q57TT1. 410,000 compounds, 0.12% hits. Potency, µM (highest dose often 76.8 µM), hits mostly inhibitors; note: nearly all actives have a fitted effect of over 50% in size
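TbPYK + substrate in 50 mM TEA pH 7.2, 100 mM KCl, 10 mM MgCl2, 0.05% BSA, 0.01% Tween-20; cpd pinned; ADP 130 uM final; 45 min RT; Kinase-Glo Plus 10 min; luminescence endpoint.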
CHX counter: Cycloheximide Counterscreen for Small Molecule Inhibitors of Shiga Toxin; max response, %; 300,000 compounds, 12% hits; cell reporter, cycloheximide protein synthesis inhibition counterscreen; in the data active = max response mostly above about 13%, no sharp cut-off; inactive = mostly below about 14%; note: read at 38.3 µM for the half of the compounds with a filed dose
Giardia FBPA inh: qHTS Assay for Inhibitors of Fructose-1,6-bisphosphate Aldolase from Giardia Lamblia; A8B2U2; purified Giardia FBPA; Potency, µM (doses to about 59.6 µM), most hits filed as inhibitors; 290,000 compounds, 0.71% hits; note: nearly all actives have a fitted effect of over 55% in size
Target sequence (A8B2U2 whole entry, looked up): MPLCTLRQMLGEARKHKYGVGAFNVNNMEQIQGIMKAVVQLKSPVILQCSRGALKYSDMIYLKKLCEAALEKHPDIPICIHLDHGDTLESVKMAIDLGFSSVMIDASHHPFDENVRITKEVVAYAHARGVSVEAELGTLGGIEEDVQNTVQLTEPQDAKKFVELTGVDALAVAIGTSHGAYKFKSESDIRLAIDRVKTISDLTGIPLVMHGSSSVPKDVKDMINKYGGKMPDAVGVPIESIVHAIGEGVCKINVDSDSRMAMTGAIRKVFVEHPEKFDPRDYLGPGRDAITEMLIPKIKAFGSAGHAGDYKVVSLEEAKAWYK
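Giardia FBPA (40 nM reagent) was preincubated 10 min at RT with compound (up to 57.5 uM final), then substrate plus GAPDH/TPI/NAD/arsenate coupling system with diaphorase/resazurin was added; resorufin fluorescence (525/598 nm) was read after 20 min.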
Large screens that a line does not name were inactive. This is one part of a sample in which hits are shown more often than they occur. Unless noted, calls come from the whole dose curve; as a rule, active = well fitted curve in the direction sought with a large enough effect; inconclusive = small, poorly fitted or top-dose-only effect, or another doubt; inactive = no such curve, though single readings can be large; an effect the other way counts as inactive or inconclusive.

COc1cc(/C=C(\C#N)C(=O)NCC2CCCO2)ccc1OC(C)C (stereo not drawn)	CHX counter 73
Cc1cc(C)c(NC(=O)c2sc3nc(C)cc(C)c3c2N)c(C)c1	none (no result: LmPK inh, Shiga inhibitor, CHX counter, Giardia FBPA inh)
CC(=O)N[C@@H](Cc1c[nH]c2ccccc12)C(=O)OCC(=O)Nc1ccc2c(c1)OCO2	none (no result: LmPK inh, Sm TGR block, Shiga inhibitor, CHX counter, Giardia FBPA inh)
CCOC(=O)c1ccc(-n2nc(C)cc2C)cc1	Shiga inhibitor active, CHX counter 15
CCn1cc(C(=O)NC(=S)Nc2ccccc2Br)cn1	Sm TGR block 79µM, Shiga inhibitor 41, CHX counter 23
Cc1nn(Cc2ccccc2)c(Cl)c1/C=N/NC(=O)CNc1cccc(C(F)(F)F)c1	none
O=C(NOC(=O)c1c(F)cccc1Cl)c1ccc(Cl)c(Cl)c1	Shiga inhibitor 46.1, CHX counter 30.5
CC(=O)Nc1ccc(Nc2nc(-c3sc(NC(C)=O)nc3C)cs2)cc1	none
COc1ccc(/C=N/Nc2ncnc(Cl)c2N)cc1OC	Sm TGR block inconclusive, CHX counter 14
Oc1c(N=Nc2nn[nH]n2)ccc2ccccc12	none (no result: LmPK inh, Sm TGR block, Shiga inhibitor, CHX counter, Giardia FBPA inh)
Cc1cc(C(F)(F)F)c2c(N)c(C(=O)Nc3cc(C)on3)sc2n1	Shiga inhibitor 117, CHX counter 55
Cc1oc(-c2cccs2)nc1CS(=O)CC(=O)NC1CCCCCC1 (stereo not drawn)	Sm TGR block 17.8µM
CC1(C)Cc2c(C#N)c(NCCc3ccccc3)nc(-c3ccco3)c2CO1	Sm TGR block inconclusive, Tb PYK inh inconclusive
CC1(C)CC(=O)C2=C(C1)OC(N)=C(C#N)C2c1cccc(OC(=O)c2ccco2)c1 (stereo not drawn)	none
O=S(=O)(NCc1csc(-c2cccs2)n1)c1ccc(Cl)cc1	none
CC(C)n1cnnc1SCC(=O)NNC(=O)COc1ccc(Cl)cc1	none (no result: LmPK inh, Shiga inhibitor, CHX counter, Giardia FBPA inh)
O=S(=O)(NCc1ccco1)c1ccc2c(c1)Cc1ccccc1-2	Sm TGR block 7.9µM, Shiga inhibitor 41, CHX counter 48
COc1ccc(C(=O)NCCS(=O)(=O)N2CCc3ccccc3C2)c(OC)c1	none (no result: LmPK inh, Shiga inhibitor, CHX counter, Giardia FBPA inh)
Cc1cc(C)nc(Nc2cccc3ccccc23)n1	none
COc1ccc(-c2noc(CSc3nnc(-c4ccc(Cl)cc4)n3C)n2)cc1OC	none (no result: LmPK inh, Shiga inhibitor, CHX counter, Giardia FBPA inh)
O=C(COC(=O)c1ccccc1Br)Nc1ccccc1F	Shiga inhibitor 57, CHX counter 55
Nc1ccc2oc(C3CCCCC3)nc2c1	Shiga inhibitor 97, CHX counter 55
O=C1NCCN(Cc2c(F)cccc2Cl)C1CC(=O)N1CCCO1 (stereo not drawn)	Sm TGR block 28µM
CCOc1ccc(-n2nnnc2-c2nc3ccccc3s2)cc1	Shiga inhibitor 137.9, CHX counter 60.1
CSc1nnc2c(n1)c(C)nn2-c1ccc(C)cc1	CHX counter 20
Cc1ccc(N2NC(C)(c3cccs3)NC2=S)cc1 (stereo not drawn)	Shiga inhibitor 74, CHX counter 31
Cc1ccc(SCC(=O)Nc2ccc(N3CCN(c4ccccc4)CC3)c(F)c2)cc1	none
Cc1cccc(C(=O)Nc2sc3c(c2C#N)CCCCC3)c1	Shiga inhibitor 84.7, CHX counter 43.5
Cc1cc(C)c(C(=O)CSc2nnc(C)s2)c(C)c1	none (no result: Sm TGR block)
O=C(Nc1c(Cl)cccc1Cl)c1cc(-c2ccc3c(c2)OCO3)on1	none (no result: LmPK inh, Shiga inhibitor, CHX counter, Giardia FBPA inh)
CN1C(=O)C(O)(c2nnc(-c3ccccc3)o2)c2ccccc21 (stereo not drawn)	CHX counter 19
Cc1ccccc1OC(=O)n1c(=S)oc2cc(Cl)ccc21	Tb PYK inh inconclusive, CHX counter 15.6
O=C(Nc1cccc(-c2cn3ccccc3n2)c1)C1CC1	Shiga inhibitor 46, CHX counter 35
COc1ccccc1-n1c(CNC(=O)c2cccc([N+](=O)[O-])c2C)n[nH]c1=S	Tb PYK inh 7.9µM
CCOC(=O)c1cc(-c2ccccc2)n(-c2cccc(C(=O)N(CC)c3ccccc3)c2)c1C	none (no result: LmPK inh, Shiga inhibitor, CHX counter, Giardia FBPA inh)
N#Cc1c(NC(=O)c2cccnc2)sc2c1CCC2	CHX counter 19.4
COc1ccc(C(=O)NNC(=O)C(=O)Nc2cccc3ccccc23)cc1	none
O=C(NCC(c1ccco1)N1CCc2ccccc2C1)c1cccc([N+](=O)[O-])c1 (stereo not drawn)	Sm TGR block 39.8µM (no result: LmPK inh, Shiga inhibitor, CHX counter, Giardia FBPA inh)
C/C(=N\NC(=O)c1ccc(N(C)C)cc1)c1cccnc1	CHX counter 23
Cc1ccc(-c2nnc(-c3cccc(Br)c3)o2)cc1	Shiga inhibitor 41.5, CHX counter 26.1
O=C(N/N=C/c1c(O)n(CCC2=CCCCC2)c(=O)[nH]c1=O)c1ccccc1	CHX counter 26.8
COc1cccc(C(=O)Nc2cc(-c3ccccc3)no2)c1	none (no result: LmPK inh, Shiga inhibitor, CHX counter, Giardia FBPA inh)
CCOC(=O)c1ccccc1NC(=O)COC(=O)C1CC(=O)N(c2ccc3c(c2)OCCO3)C1 (stereo not drawn)	none (no result: LmPK inh, Shiga inhibitor, CHX counter, Giardia FBPA inh)
CCc1nc(SCC(=O)NCCc2ccccc2)c2oc3ccccc3c2n1	none
CCn1c(SCC(=O)c2ccc(Cl)cc2)nnc1-c1ccoc1C	Sm TGR block 25µM, Shiga inhibitor 17, CHX counter 33
O=C1NC(=S)N/C1=C\c1ccc(N2CCOCC2)cc1	CHX counter 28
COc1ccc(-c2cc(O)cc(O)c2)cc1	Shiga inhibitor 50.1, CHX counter 33.4
C=CCc1ccccc1OCCSc1nc(-c2ccccc2F)nc2cc(=O)[nH]n12	none (no result: LmPK inh, Shiga inhibitor, CHX counter, Giardia FBPA inh)
CN(C(=O)CC1C(=O)NCCN1Cc1ccc(F)c(F)c1)C1CCOCC1 (stereo not drawn)	Sm TGR block 45µM
CCC1(CC)NC(=O)N(CC(=O)Nc2sc3c(c2C(N)=O)CCC3)C1=O	Sm TGR block 45µM
COc1cc(/C=N/n2cnnc2)ccc1OCc1ccc(C)cc1	none
N=C1/C(=C/c2ccc(-c3cccc(C(=O)O)c3)o2)C(=O)N=C2SC(CC(=O)N3CCOCC3)=NN12	CHX counter 25
CC(=O)N1CCn2c3c(c(=O)c4cc(C)ccc42)CCC31 (stereo not drawn)	Sm TGR block 20µM, Giardia FBPA inh inconclusive
Cc1cc(NC(=O)c2cc(-c3ccc(F)cc3)on2)nn1Cc1ccc(Cl)cc1	none (no result: LmPK inh, Shiga inhibitor, CHX counter, Giardia FBPA inh)
CCc1ccccc1NC(=O)CSc1ncc2c(n1)-c1ccccc1N(Cc1ccc(C)cc1)S2(=O)=O	none (no result: LmPK inh, Shiga inhibitor, CHX counter, Giardia FBPA inh)
CN(c1ccccc1)S(=O)(=O)c1cccc(NC(=O)COc2ccccc2)c1	none (no result: LmPK inh, Shiga inhibitor, CHX counter, Giardia FBPA inh)
O=C1c2ccccc2C(=O)c2c(O)c(O)cc(O)c21	Giardia FBPA inh inconclusive (no result: LmPK inh, Sm TGR block, Shiga inhibitor, CHX counter)

From PubChem
